Sampled rows, rich in hits. Any-hit rate of the full collection: about 5.7%.
BAZ2B inh – BAZ2B (human) inhibition | AlphaScreen BAZ2B-H3K14Ac peptide displacement | 360,000 tested, 4.4% active | Q9UIF8 | Potency, µM (top dose mostly 114 µM), for the others: at the top dose activity change, negative = inhibition, actives largely listed as inhibitors; note: potency is the fitted concentration of half-maximal effect; % is set by controls: 0 for no effect and ±100 for the full control effect; nearly all actives have a fitted effect of over 60% in size
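AlphaScreen displacement of biotin-H3(5-23)K14Ac peptide (50 nM final) from BAZ2B (50 nM final) in PBS pH 7.4, 0.01% Tween-20; complex preformed 30 min RT, then compounds (top 110 uM) 30 min RT, beads 20 min dark.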
JMJD2A Tudor inh – JMJD2A Tudor domain (human) inhibition; Potency, µM (series often up to 114 µM), without a hit: at the highest dose activity change, negative = inhibition, usual class: inhibitors; AID 504339; 390,000 tested, 4.4% active; AlphaScreen JMJD2A-Tudor / H3K4me3 peptide binding; note: potency is the fitted concentration of half-maximal effect; % is set by controls: 0 for no effect and ±100 for the full control effect; nearly all actives have a fitted effect of over 50% in size
JMJD2E inh – JMJD2E (human) inhibition | 230,000 tested, 1.6% active | JMJD2E catalytic domain, FDH-coupled NADH fluorescence (FDH is formaldehyde dehydrogenase) | AID 2147 | Potency, µM (top dose mostly 57.1 µM), for inactives: at the highest dose activity change, negative = inhibition, usual class: inhibitors; active = well fitted inhibition curve with a large enough effect, not every such curve was filed as active; inconclusive = small, poorly fitted or top-dose-only effect, or another doubt; inactive = no such curve, though single readings can be large or run the other way;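 note: potency is the fitted concentration of half-maximal effect; 0% = wells with enzyme and -100% = buffer wells without enzyme; nearly all actives have a fitted effect of over 50% in size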
Target sequence (B2RXH2 1-337 limits assumed): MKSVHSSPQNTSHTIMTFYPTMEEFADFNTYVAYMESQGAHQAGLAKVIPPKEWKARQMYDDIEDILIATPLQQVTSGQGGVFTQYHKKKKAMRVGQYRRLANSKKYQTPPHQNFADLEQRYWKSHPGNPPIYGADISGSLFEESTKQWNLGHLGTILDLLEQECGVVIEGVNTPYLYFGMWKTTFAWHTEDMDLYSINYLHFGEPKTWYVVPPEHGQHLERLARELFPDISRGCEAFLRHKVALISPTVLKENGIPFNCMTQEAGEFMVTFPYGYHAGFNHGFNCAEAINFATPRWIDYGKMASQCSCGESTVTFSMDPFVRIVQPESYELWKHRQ
PI5P4K alpha inh – inhibitors of human PI5P4K alpha. PI5P4Kalpha enzyme, ADP-Glo luminescence, 60 min; stronger effect = lower value. max response, %. AID 652105. P48426. 330,000 tested, 1.2% active; active = max response of -50% or lower; inconclusive = between -30% and -50%; inactive = -30% or higher; note: value at the top dose of about 77 µM; % is set by controls: 0 for no effect and ±100 for the full control effect
Target sequence (P48426 whole entry, looked up): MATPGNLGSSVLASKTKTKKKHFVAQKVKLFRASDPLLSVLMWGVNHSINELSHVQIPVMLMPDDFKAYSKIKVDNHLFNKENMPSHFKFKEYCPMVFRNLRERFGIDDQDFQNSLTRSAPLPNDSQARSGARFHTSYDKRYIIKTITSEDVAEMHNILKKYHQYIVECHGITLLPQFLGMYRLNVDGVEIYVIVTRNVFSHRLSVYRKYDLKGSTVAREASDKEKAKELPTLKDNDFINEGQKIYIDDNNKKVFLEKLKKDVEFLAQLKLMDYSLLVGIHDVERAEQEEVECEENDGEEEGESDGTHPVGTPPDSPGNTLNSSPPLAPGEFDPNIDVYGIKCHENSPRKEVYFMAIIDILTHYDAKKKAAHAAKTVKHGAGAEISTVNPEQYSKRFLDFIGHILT
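Compounds were pin-transferred onto PI5P4Kalpha and substrate in HEPES pH 7.4 buffer with EGTA, CHAPS and 5% DMSO. ATP (5 microM final) started the reaction, which ran 60 minutes at room temperature before ADP-Glo detection.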
L3MBTL1 inh – blocks human L3MBTL1 | AID 485360 | 230,000 tested, 0.66% active | Q9Y468 | Potency, µM (highest dose often 57.1 µM), inactives show at the highest dose activity, negative = inhibition, actives largely listed as inhibitors | AlphaScreen L3MBTL1–H3K9me1 peptide binding; note: potency is the fitted concentration of half-maximal effect; % is set by controls: 0 for no effect and ±100 for the full control effect; nearly all actives have a fitted effect of over 60% in size
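L3MBTL1 (50 nM) pre-complexed 30 min with biotinylated H3(1-15)K9me1 peptide (75 nM), then compounds added for 30 min at room temperature; AlphaScreen streptavidin donor/nickel chelate acceptor beads (10 ug/mL final) read after 30 min dark incubation.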
HP1b binding inh – blocks HP1-beta chromodomain binding to methylated histone tails; P83916; 390,000 tested, 0.56% active; AlphaScreen HP1-beta / biotin-H3K9me3 peptide binding; Potency, µM (titrated, usually from 114 µM), for the others: top-dose activity change, negative = inhibition, hits mostly inhibitors; note: potency is the fitted concentration of half-maximal effect; nearly all actives have a fitted effect of over 70% in size
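Compound inhibition of the preformed complex between 50 nM HP1-beta and 50 nM biotinylated H3K9me3 peptide was read by AlphaScreen. Buffer was PBS pH 7.4 with 0.01% Tween-20. Incubations ran 30 min at room temperature, with 10 ug/mL donor/acceptor beads.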
* marks the source's active call; other numbers are inactive results; ? = inconclusive; / = no result shown; [ ] = remark or other dose. Unless noted, calls come from the whole dose curve; as a rule, active = well fitted inhibition curve with a large enough effect; inconclusive = small, poorly fitted or top-dose-only effect; inactive = no such curve, though single readings can be large or run the other way.

SMILES | BAZ2B inh | JMJD2A Tudor inh | JMJD2E inh | PI5P4K alpha inh | L3MBTL1 inh | HP1b binding inh
CC1=NN(c2ccc(C(=O)OC(C)C)cc2)C(=O)/C1=C\C=C\c1ccco1 | 4µM* | 18µM* | 4% | -14 | 6.3µM* | ?
CCN(Cc1ccccc1)S(=O)(=O)c1ccc(C(=O)N(CCCN(C)C)c2nc3cc(OC)ccc3s2)cc1 | ? | ? | / | 1 | -8% | -11%
CN(C)c1ccc(C(CNS(=O)(=O)c2ccc([N+](=O)[O-])cc2)N2CCCC2)cc1 (stereo unspecified) | 6% | 45µM* | / | 1 | -17% | ?
COC(=O)[C@@]1(Cc2ccc(F)cc2)[C@H]2c3cc(C(=O)N4CCCC4)n(Cc4cc(F)cc5c4OCOC5)c3C[C@H]2CN1C(=O)c1ccccc1 | / | / | ? | 1 | / | /
Cc1ccc(NC(=O)Cn2c(=S)[nH]c3ccccc32)cc1 | 0% | -2% | 3% | -10 | / | ?
CC(c1ccccc1)n1c(-c2ccc(C(C)(C)C)cc2)n[nH]c1=S (stereo unspecified) | ? | ? | / | -1 | -3% | 13%
COc1cc(NCCCC(C)N)c2ncccc2c1 (stereo unspecified) | 32µM* | 22µM* | ? | -3 | -17% | -10%
COc1ccc(CCN2C(=O)CN(C3CCCCCC3)C(=O)C2c2ccc(C)cc2)cc1OC (stereo unspecified) | -15% | -28% | / | / | / | -1%
O=C(O)c1ccc(-n2c(-c3ccccc3)n[nH]c2=S)cc1 | -3% | 28µM* | ? | / | -3% | 34%
CCN(CC)c1ccc(NC(=O)CCS(=O)(=O)c2ccc(Br)cc2)c(C)c1 | 11µM* | 11µM* | / | -9 | / | 13µM*
COc1cccc(NC(=O)c2nnn(CC(=O)Nc3cc(C)cc(C)c3)c2N)c1 | -6% | 28µM* | / | -16 | / | 8%
NS(=O)(=O)c1ccc(N=Nc2c(O)ccc3ccccc23)cc1 | ? | -28% | 0% | -27 | -19% | -12%
OC(CNCC1CCCO1)Cn1c2ccccc2c2ccccc21 (stereo unspecified) | 1% | -10% | -2% | 2 | 2% | 16%
C#CCOCCOCCOCCNc1nc(N2CCN(C(=O)[C@H]([C@@H](C)CC)n3cc([C@@H](N)CO)nn3)CC2)nc(N2CCN(C(=O)[C@H](Cc3cc4ccccc4[nH]3)n3cc([C@@H](N)Cc4ccc(O)cc4)nn3)CC2)n1 | 14µM* | / | 6% | / | / | /
O=C(O)c1cc(-c2ccc(/C=C3\NC(=O)N(c4ccc(Cl)cc4)C3=O)o2)ccc1Cl | 45µM* | 32µM* | ? | ? | 7.9µM* | ?
Cc1nc(SCC(=O)c2cccc([N+](=O)[O-])c2)n[nH]1 | -8% | 40µM* | -4% | -63* | 5% | ?
O=C(CSc1ccccn1)Nc1ccc2c(c1)C(=O)c1ccccc1C2=O | 50µM* | 50µM* | 0% | -21 | -3% | -21%
COc1cc(/C=C/C(=O)O)cc(S(=O)(=O)N(C)CCO)c1OC | -28% | -3% | ? | -8 | -3% | 24%
CC1(CC(=O)Nc2ccccc2)NC(=S)N(c2ccccc2)N1 (stereo unspecified) | ? | 5.6µM* | -9% | -11 | -1% | -7%
CCOC(=O)Cn1c2[n+](c3ccccc31)CC(O)CS2 (stereo unspecified) | ? | 45µM* | -5% | / | / | 7%
COc1ccc(NS(=O)(=O)c2ccc3c(c2)[C@H]2C=CC[C@H]2[C@@H](c2ccc(C(=O)O)cc2)N3)cc1 | 40µM* | 45µM* | / | -65* | / | 35µM*
CC(=O)c1cccc(N(C(=O)CNC(=O)c2ccco2)C(C(=O)NCC2CCCO2)c2ccccc2)c1 (stereo unspecified) | 5% | -16% | / | 1 | / | 10%
C(=N\N1CCN(C2c3ccccc3-c3ccccc32)CC1)/c1ccncc1 | 35µM* | 45µM* | 5% | 24 | -12% | ?
Cc1cccc(NC(=O)Cn2c(O)c(N=NC(=O)c3ccccc3O)c3ccccc32)c1 | 79µM* | ? | 4% | -4 | -2% | 22%
CC(=O)Cc1cc(=O)c2c(C)cc(O)c(C3OC(CO)C(O)C(O)C3O)c2o1 (stereo unspecified) | -28% | -6% | ? | -10 | / | 40%
SMILES | BAZ2B inh | JMJD2A Tudor inh | JMJD2E inh | PI5P4K alpha inh | L3MBTL1 inh | HP1b binding inh
CC(=O)N1c2ccccc2CC1C(=O)N1CCN(c2cc(Cl)ccc2C)CC1 (stereo unspecified) | -21% | -16% | / | / | / | 29%
CCCCNC(=O)CN1C(=O)NC(CCc2ccccc2)C1=O (stereo unspecified) | / | -12% | -2% | -10 | 10% | 34%
NS(=O)(=O)c1ccc(N=NN2CCCCC2)cc1 | 0% | -17% | 8% | 8 | 5% | 9%
CC(=O)N(C(C)=O)c1nc2nc(C)cc(C)n2n1 | 56µM* | ? | 5% | -16 | -8% | -22%
CC(=O)c1cccc(N=c2scc(-c3ccc(S(=O)(=O)N4CCOCC4)cc3)n2CCO)c1 | ? | -34%[57.1 µM] | -17% | -15 | -1% | ?
O=S(=O)(/N=S1\CC=CCN1S(=O)(=O)c1ccccc1)c1ccccc1 (stereo unspecified) | / | -29% | / | -50* | / | ?
O=C(c1ccccc1)c1c(O)cc(-c2ccccc2)oc1=O | 56µM* | ? | -15% | 5 | ? | ?
COc1ccc(N2CCN(c3ncnc4onc(C)c34)CC2)cc1 | 5%[57.1 µM] | -26% | / | / | / | 14%
O=C(CSc1ncc2c(n1)-c1ccccc1N(Cc1ccccc1)S2(=O)=O)Nc1ccccc1 | 5% | -10% | / | / | / | 2%
COc1ccccc1NS(=O)(=O)c1cc(NC(=O)c2cccs2)ccc1N1CCCCC1 | -21% | -19% | 25µM* | 1 | -9% | -6%
CC(=O)Nc1ccc(S(=O)(=O)N2CCN(Cc3ccncc3)CC2)cc1 | -5% | -13% | 0% | 2 | 4% | 30%
CCn1c(SCCN2CCCCC2)nc2c1c(=O)n(C)c(=O)n2C | / | -25% | / | -3 | / | 71µM*
COCc1cc(CN2CCN(C)CC2)c(O)c2ncccc12 | 1.1µM* | 7.9µM* | 0% | 2 | / | 21%
c1coc(CN(Cc2ccco2)c2ncnc3c2oc2ccccc23)c1 | ? | 40µM* | -10% | 1 | -20% | -5%
COc1ccc(C(=O)N2CCN(Cc3ccc(OC)c(OC)c3)CC2)cc1 | ? | 3.2µM* | / | -12 | 6% | ?
COc1cccc(/C=C/c2[nH]c(=O)[nH]c(=O)c2[N+](=O)[O-])c1O | -8% | -12% | / | -90* | / | -13%
c1ccc2c(CN3CCSCC3)cccc2c1 | ? | 20µM* | / | -2 | -8%[2.29 µM] | ?
COc1ccc(C(=O)N/N=C/c2ccc(OC)c(COc3ccc(F)cc3)c2)cc1 | -27% | -10% | / | -5 | / | 8%
CC(=O)/C(=N\Nc1ccccc1)Sc1nncn1C | ? | 20µM* | -2% | -6 | 6% | 18%
c1ccc2c(c1)ncn2CCCOc1ccc2c(c1)CCC2 | -8% | -33% | -17% | / | / | 16%
